Lassa entry inh – Lassa virus entry inhibition; Lassa virus pseudotype entry inhibition, cell reporter; Potency, µM (series often up to 37.9 µM), for inactives: at the highest dose activity change, negative = inhibition, hits mostly inhibitors; actives 1.2% (n = 300,000); AID 540256; calls by dose curve; tested in HEK293 cells; note: nearly all actives have a fitted effect of over 50% in size
AmpC inh detg – inhibitors of E. coli AmpC beta-lactamase with detergent; P00811; AmpC hydrolysis of nitrocefin, absorbance 480 nm, 0.01% Triton; Potency, µM (doses to about 114 µM), without a hit: at the top dose activity change, negative = inhibition, most hits filed as inhibitors; actives 0.041% (n = 370,000);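 note: 0% = no-compound wells and -100% = no-enzyme wells; nearly all actives have a fitted effect of over 25% in size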
Target sequence (P00811 whole entry, looked up): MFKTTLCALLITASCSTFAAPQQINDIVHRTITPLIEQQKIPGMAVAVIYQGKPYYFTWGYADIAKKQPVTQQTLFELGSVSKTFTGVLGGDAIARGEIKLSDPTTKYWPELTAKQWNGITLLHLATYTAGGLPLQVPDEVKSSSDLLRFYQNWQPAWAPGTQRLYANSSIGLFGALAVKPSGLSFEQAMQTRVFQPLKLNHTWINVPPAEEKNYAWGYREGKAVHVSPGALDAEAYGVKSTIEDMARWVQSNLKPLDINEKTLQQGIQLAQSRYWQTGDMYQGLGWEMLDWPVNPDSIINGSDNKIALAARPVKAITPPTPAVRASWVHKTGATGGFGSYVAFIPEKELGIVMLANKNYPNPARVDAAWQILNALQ
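AmpC (5.3 nM in the dispensed reagent) in 20 mM phosphate pH 7.0 with 0.01% (detergent screen) or 0.0001% Triton X-100 was preincubated with compounds for 15 min at room temperature. Nitrocefin was then added from an 800 uM solution, and hydrolysis was followed at 480 nm.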
AMA1-RON2 inh – disrupts binding of P. falciparum AMA1 to RON2. AlphaScreen AMA1-biotinylated RON2 peptide binding. Potency, µM (top dose mostly 58.2 µM), for the others: at the top dose activity change, negative = inhibition, hits mostly inhibitors. actives 0.2% (n = 360,000). AID 720542;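 note: 0% = vehicle wells and -100% = peptide control; nearly all actives have a fitted effect of over 45% in size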
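AMA1 (3D7) with his tag at 25 nM final met compounds first, then biotinylated RON2 peptide at 25 nM; detection used donor plus acceptor beads, 10 µg/mL apiece, read by AlphaScreen after 30 min at room temperature.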
Marburg entry inh – Marburg virus entry inhibition; Marburg virus pseudotyped entry inhibition, cell reporter; actives 1.8% (n = 300,000); Potency, µM (titrated, usually from 37.8 µM), for the others: top-dose activity change, negative = inhibition, usual class: inhibitors; calls by dose curve; tested in HEK293 cells
AmpC inh no detg – AmpC beta-lactamase inhibition without detergent. P00811. AmpC nitrocefin hydrolysis, absorbance 480 nm, 0.0001% Triton. Potency, µM (highest dose often 57.1 µM), without a hit: at the top dose activity change, negative = inhibition, most hits filed as inhibitors. actives 0.52% (n = 330,000). AID 485341;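 note: plate controls were no compound for no effect and no enzyme for full effect; nearly all actives have a fitted effect of over 20% in size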
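AmpC (5.3 nM in the dispensed reagent) in 20 mM phosphate pH 7.0 with 0.01% (detergent screen) or 0.0001% Triton X-100 was preincubated with compounds for 15 min at room temperature. Nitrocefin was then added from an 800 uM solution, and hydrolysis was followed at 480 nm.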
The depositor's hits bear a star; ? = inconclusive; · = not tested or not shown; [ ] = another dose, or the depositor's remark. A selection: hits, their analogues and other compounds. The true share with any hit is near 2.3%. Unless noted, calls come from the whole dose curve; as a rule, active = well fitted curve in the direction sought with a large enough effect; inconclusive = small, poorly fitted or top-dose-only effect, or another doubt; inactive = no such curve, though single readings can be large; an effect the other way counts as inactive or inconclusive. Unless noted, % is set by controls: 0 for no effect and ±100 for the full control effect; potency is the fitted concentration of half-maximal effect.

SMILES	Lassa entry inh	AmpC inh detg	AMA1-RON2 inh	Marburg entry inh	AmpC inh no detg
O=C(O)Cc1coc2ccc3ccccc3c12	0%[46.1 µM]	-19%	7%	7%[46.1 µM]	-30%
Cc1nn(-c2ccccc2)c(Cl)c1C(=O)N1CCN(c2ncnc3c2cnn3-c2ccccc2)CC1	13µM*	?	-11%	13µM*	38%
Cc1ccccc1NC(=O)CSc1nc(-c2ccccc2)cn1-c1ccccc1F	?	8%	·	·	·
Cc1c(O)nc(SCC(=O)Nc2ccc3c4c(cccc24)CC3)n(-c2ccc(F)cc2)c1=O	?	-3%	-1%	8%	28µM*
CCN(CC)CCCN1C(=O)C2=C(C1=O)C1N(C)c3ccccc3[C@@]13C[C@@H](CO)N(C(=O)CCC(=O)OC)C3=N2 (stereo not given in full)	?	·	·	7%[14.2 µM]	·
N#CC1=C(N)OC2=C(CCc3ccccc32)C1c1ccccc1Cl (stereo not given)	?	-6%	-1%	?	3.5µM*
CCCNc1nc(Nc2ccc(C)cc2)nc(N2CCCC2)n1	-30%	-5%	-12%	15µM*	-26%
CC12CCC(O)CC1CCC1C2CCC2(C)C(C3=CC(=O)OC3)CCC12O (stereo not given)	0.45µM*	·	7%	0.28µM*	·
O=C(O)c1cccc(C(=O)Nc2cccc(NC(=O)C3CCCO3)c2)c1 (stereo not given)	10µM*	5%	0%	11µM*	-10%
COc1ccc(C(=O)Nc2nnc(SCC(=O)NC3CC3)s2)cc1	?	7%	-11%	10µM*	-3%
O=C(NCC(c1ccco1)N1CCCC1)c1ccc(Cl)c(S(=O)(=O)N2CCc3ccccc32)c1 (stereo not given)	?	-2%	20%[11.6 µM]	11µM*	114%
CCN(CC)C(=O)c1sc2c(c1C)c(=O)n(CCc1ccccc1)c(=O)n2Cc1ccc(F)cc1Cl	7%[46.1 µM]	4%	·	·	·
C=CCSC(=C(C#N)C#N)c1cc2c([nH]1)CCCC2	11µM*	-8%	-27%	?	-34%
CN(Cc1ccccc1)c1nc2c(S(=O)(=O)c3cccc(Cl)c3)nnn2c2ccsc12	6%[46.1 µM]	-2%	·	·	·
CN1CCN(/N=C/c2ccc(N(c3ccccc3)c3ccccc3)cc2)CC1	0.63µM*	3%	-8%	1.3µM*	-6%
CCCCCN(C(=O)CN1CCC(Cc2ccccc2)CC1)c1c(N)n(CCCC)c(=O)[nH]c1=O	?	-4%	-2%	10µM*	-15%
COc1ccc(OC(=O)N2C/C(=C/c3ccccc3)C(=O)/C(=C\c3ccccc3)C2)cc1	7.1µM*	·	-28%	?	·
Cc1nc(-c2ccc(-c3ccc(C(=O)N4CCc5cc6c(cc54)C4(CCN(C)CC4)CO6)cc3)c(C)c2)no1	·	·	·	5µM*	·
CC[n+]1c(/C=C2\Sc3ccccc3N2C)ccc2cccc(C)c21	?	-11%	-16%	?	4%
COc1ccccc1C(=O)Nc1nnc(SCc2cc(=O)c3cc(Cl)ccc3[nH]2)s1	14%[46.1 µM]	-3%	·	·	·
CCCCN(CC)C(=O)CCCn1c(=O)c2cccn2c2ccccc21	-24%[46.1 µM]	16%	·	·	·
Cc1nn2c(=O)cc(COC(=O)c3ccc(NC(=O)CCc4ccccc4)cc3)nc2s1	2%[46.1 µM]	-9%	·	·	·
CN=C1c2cc3cc(OC)ccc3n2CCN1Cc1ccccc1	?	2%	2%	11µM*	-5%
O=[N+]([O-])c1cccc(NNS(=O)(=O)c2ccccc2F)c1	?	-11%	-23%	8.9µM*	-51%
COc1ccccc1NC(=O)C1CCN(C(=O)c2sc3nc[nH]c(=O)c3c2C)CC1	9%[46.1 µM]	3%	·	·	·
SMILES	Lassa entry inh	AmpC inh detg	AMA1-RON2 inh	Marburg entry inh	AmpC inh no detg
COc1ccc(C2CC(=O)Nc3c2c(=O)[nH]c2nc4ccccc4n32)cc1 (stereo not given)	14%[46.1 µM]	-1%	·	1%[46.1 µM]	·
CCOC(=O)c1c(-c2cccs2)csc1NC(C)=O	-15%	0%	-11%	0%	-9%
Cc1cccc(NC(=O)Cc2coc3ccc4ccccc4c23)n1	?	2%	?	6.5µM*	-27%
CCOC(=O)c1cnc2ccccc2c1Nc1ccc(N2CCOCC2)cc1	-6%[46.1 µM]	0%	·	-3%[46.1 µM]	·
COc1ccc(OCCCCn2c(C3CC(=O)N(c4cccc(Cl)c4)C3)nc3ccccc32)cc1 (stereo not given)	?	19%	·	-28%[46.1 µM]	·
O=c1nc(N/N=C/C=C/c2ccccc2)cn[nH]1	2.2µM*	-1%	32%	-9%[46.1 µM]	0%
O=C(CSc1nnc2c(n1)[nH]c1ccccc12)Nc1ccc2c(c1)OCO2	?	-1%	-4%	?	8.9µM*
Cc1ccc(CNC(=O)C2CCCN(c3nnc(-n4c(C)ccc4C)s3)C2)cc1 (stereo not given)	?	20%	·	-14%[46.1 µM]	·
CCN(Cc1ccccc1)C(=O)C1CCC(CNS(=O)(=O)c2ccc3c(c2)CCCC(=O)N3)CC1 (stereo not given)	-18%[46.1 µM]	2%	·	·	·
OCC1(CCOc2ccccc2)CCN(Cc2cn[nH]c2-c2ccc(F)cc2)CC1	-28%[46.1 µM]	-6%	6%	4µM*	60%
O=c1cc(N2CCN(c3ccccc3)CC2)[nH]c(=O)n1Cc1ccc(F)cc1	·	?	-2%	·	-16%
COCCNC(=O)/C(C#N)=C/c1cn(CC(=O)NCc2ccco2)c2ccccc12	2%[46.1 µM]	-5%	-9%	?	9%
Cc1cccc(Nc2nc(-c3ccc(F)cc3)cs2)n1	13µM*	-9%	-8%	?	-32%
Cc1ccc(OCCCCNC2CCCC(C)C2C)c(C)c1 (stereo not given)	?	4%	-7%	11µM*	27%
O=C(NCCCN1CCCC1)c1ccc(CSCc2cccc(Cl)c2)o1	-4%	-10%	-7%	?	54%
CC[C@@H]1C=C(C)C[C@H](C)C[C@H](OC)[C@H]2O[C@@](O)(C(=O)C(=O)N3CCCC[C@H]3C(=O)O[C@H](/C(C)=C/[C@@H]3CC[C@@H](O)[C@H](OC)C3)[C@H](C)[C@@H](O)CC1=O)[C@H](C)C[C@@H]2OC	?	?	·	6.5µM*	273%
NC(=S)NNc1ccnc2cc(Cl)ccc12	9%	-3%	-4%	?	-11%
CCCOc1ccc(/C(O)=C2\C(=O)C(=O)N(CCN(C)C)[C@H]2c2ccncc2)cc1	·	·	·	20%	·
O=c1[nH]nc(SCc2nnc(-c3ccc([N+](=O)[O-])cc3)o2)n1C1CCCCC1	-6%[46.1 µM]	11%	3.2µM*	-4%[46.1 µM]	1%
COc1ccc(C(CCN2CCCCC2)c2c(OC)cc(OC)c3c(-c4ccccc4)cc(=O)oc23)cc1 (stereo not given)	·	7%	-3%	·	205%
COc1cccc(OC)c1CN1CCCC(C(=O)c2ccccc2SC)C1 (stereo not given)	?	5%	-19%	6.3µM*	61%
COC(=O)C1=C(C(=O)OC)[C@@H]2N(Cc3ccccc3)c3ccccc3[C@@]23C[C@@H](C(=O)OC)N(C(=O)Nc2ccccc2F)C3=N1	·	·	·	-13%[14.2 µM]	·
O=[N+]([O-])c1ccc(N=Nc2ccc(O)cc2O)cc1	10µM*	?	15%	?	-40%
N#Cc1c(-n2ncnc2-c2ccccc2Cl)sc2c1CCCCC2	25%[46.1 µM]	2%	·	·	·

From PubChem
